# Over roughly 9,900 sequences, “r (bound/input frequency ratio)” has its median near 0.7; the highest 2% begin near 6.5. Only a selection was taken, and the highest values are over-represented in it overall.
# B1: ENSMUSG00000028439.270|Fam219a|220:224 (ssRNA)
# RNA: GGGAGUUCUACAGUCCGACGAUCGCUUCGAUAUCCGCAUGCUAAGCUGAGGCUGUAGCUCAGUGAGAUGGUGGCUCUCCCAUGGCUGAAGACAAGUGCAAGCAGAGAGAGCCUCAGGCUGCUGGGCCUCGGACCCACGAGCCUCCUCUCACUGAGCCAGUGCGGCCAGAGUGUCUCUCCUUCAGGCGCCCCACAUGCCAGCAUUUCCACCCUCUGGAUUCUCCUCACAUGUCACUCUCCAGGUGCCGGGGCCUAGAGUGGGCCACACAGAAGGAGGAGUGGGGCUGUUGGCUUAGGAAGGGAACUCUUGCGGUCGCACUAGUGUGGAAUUCUCGGGUGUCAAGG
# B2: ENSMUSG00000061578.426|Ksr2 (ssRNA)
# RNA: GGGAGUUCUACAGUCCGACGAUCGCUUCGAUAUCCGCAUGCUAGACCACUGACCCGUCCAGACCCUCGCUUCUUACAAUGCCUCUUCUUCUGCCAGACCAGCCACCUGCCCCACUAACACCAAAUGGCUUCUGUCCCUGCUUCACGUUGCAAAUCCUUCAAGACAGAAGUUUCAGAGGGGAUAGUUCCUUCUAACCUUGUACUGGGACAUCAUCUAUGUCCCCAUCCCCAGAGCUGAAUUAGAGACACCAAGUAGCCUCUUGGGUUGUUUUGUGGGGUGUUCCCCUUGCUGGUCAAAGGAGUGCUCUUGCGGUCGCACUAGUGUGGAAUUCUCGGGUGUCAAGG
# B3: ENSMUSG00000058297.310|Spock2 (ssRNA)
# RNA: GGGAGUUCUACAGUCCGACGAUCGCUUCGAUAUCCGCAUGCUAGCAGCUAGCUACUGGGGACCUUGUGCUGAGGCUUCCAGGACAAAGCCCCAGUCUGGCUCUCCCCCAGCCUCUCAGGGGCACUGGCUGGUCACAUCCACUGAGUAUUGAUCGGUUGGACUUUAGGGAAGAGCCUCCUCCUUCCCAUUCCUUUCUGCCACCCUGGAAUGGCCACCUUAAUCGUCAUCUCCUCGGGGGGAAUACGGAAAUGUCACCAAGCUCCAUAAAGUGCUUCUCAUUCCACGACACAGUUCUGACUCUCCCUCUUGCGGUCGCACUAGUGUGGAAUUCUCGGGUGUCAAGG
# B4: ENSMUSG00000090935.19|Synj2bp (ssRNA)
# RNA: GGGAGUUCUACAGUCCGACGAUCGCUUCGAUAUCCGCAUGCUAAUUAUUUAGUCACGGAGGAAGAGAUCAACCUGACGAGAGGACCUUCGGGUAAAUGGCCAAGAUCUGAAGAACCUGCUGCACCAAGAUGCUGUAGACCUCUUCCGUAAUGCGGGAUGUGCUGUGUCCCUGAGAGUACAGCACAGGUUACCAGUGCAGAAUGGACCUAUAGUACAUCGAGGUGAAGGAGAGCCAAGUGGAGUUCCUGUAGCUAUGGUGCUGCUACCAGUGUUUGCCCUCACCAUGGUAGCAGUUUGGGCCUUCUCUUGCGGUCGCACUAGUGUGGAAUUCUCGGGUGUCAAGG
# B5: ENSMUSG00000061578.1360|Ksr2|254:258 (ssRNA)
# RNA: GGGAGUUCUACAGUCCGACGAUCGCUUCGAUAUCCGCAUGCUAAGGCAAGCAACCUUGCCAAGGCAGGCCAGACAGGACAGCCCAGCUUCCCACUCCAGACAUGUUGUUCUUACAUCUCUGACCCAGUGAUCUUUCUAGGGGUCUGUCACAUGUCCCAACAGGUGGACAGCUCUCCAAGUCACCAACCUGAGGAAAAUAUCCCUCCUUGUAAAAAGGCUUUCUCUUUGUAAAUGAUUCUGUUGCCUUUUUCUAAACACAAAGUAUAUAUACCUAUAAAUGCUAUAUAUAUUAUAUAACACAAUCUCUUGCGGUCGCACUAGUGUGGAAUUCUCGGGUGUCAAGG
# B6: ENSMUSG00000029636.126|Wasf3 (ssRNA)
# RNA: GGGAGUUCUACAGUCCGACGAUCGCUUCGAUAUCCGCAUGCUAUCACUUUCAUGGCUAGCCCUGAUAGCGUUGGGCACCAGUUAGCCAGGCCAUGUUCAAGCUGCCUAGAGUCUGCAGAGCUUGCAUGGCAGAGCGGCCGCAUCUGGUUCCCUCCUACUCCACCCAGUGGAAAAGAGACCUCCACGUUUUAUUUUCUGGGAUCCCUGCUCCUCUGUUCACCAGGGAGUGAGCACAGGUCAGCACCUCACCCCCCUUGCUCUGAAUCAUGGAAGCUUGGCUUUAGCUGAGAGAUGCCACCAGCUCUCUUGCGGUCGCACUAGUGUGGAAUUCUCGGGUGUCAAGG
# B7: ENSMUSG00000038916.65|Soga3 (ssRNA)
# RNA: GGGAGUUCUACAGUCCGACGAUCGCUUCGAUAUCCGCAUGCUAACCUUUCUUUGUUUUGCACUCUUGAGUCAUAGUUGACUGGCUGACUGUGAAAAAUGGACAAAGUCUCAUAAUUAUUCUGUAGGAAUUGAGUAUUAUUUUACACCUGGAAAAUUUCAGCUGGUUGCAUUUUCAAAUUCAUGUAGAGGCAUUAAUUAUAAGUCAAUGUAGAUGAUUUAUAAAUUAUCUCUGUUAUAAAUUAUGUAGAUUUGUAAGCAUGCUGUUACUCAUGUUAGACAAAAAGGAAAACAUCAAUGUCUAAUCUCUUGCGGUCGCACUAGUGUGGAAUUCUCGGGUGUCAAGG
# B8: ENSMUSG00000061578.1302|Ksr2 (ssRNA)
# RNA: GGGAGUUCUACAGUCCGACGAUCGCUUCGAUAUCCGCAUGCUAGGGAUUGGCUGUAGUUAAUUAAAAGCACCUGUCUCUGUCAUCUCUGCACCCAACUGAAUCUCCCACCCUCAAGUGUACCUCUCAGGAUAUCCCCAGGCACACGAAGAUGGAAUGGAAAGCCAGUGGGUAUCUCCCACCCACUUAGAUGCUGAUGGCCUGGGACUAUAAACAGGGACAGUUGGGUCUCCUAAGGAAUAGCUUCCAGGUCCAGGAUGCUGGCAUCUCCCAGAGAGAACUCCAUCCCCUGACCACCAAGGCCUCUCUUGCGGUCGCACUAGUGUGGAAUUCUCGGGUGUCAAGG
# B9: ENSMUSG00000061578.924|Ksr2 (ssRNA)
# RNA: GGGAGUUCUACAGUCCGACGAUCGCUUCGAUAUCCGCAUGCUACAUGAGCCCAGAUAGUCAAAGACUUCAGCACAAGGGUGUUUAGAGUAGGCAGUGUGGAAGUAUCAAUAAGGUUAUUGAGAUGAGGAUUUAGAAAGAUCCAUGUAUAAAAGGUCUAGAAGGAUGAAGAUCUAAAACAAGAAGACUGCAUGUUAACGCUCCUGCCACUGUUGCCCCUUCCUUUACCCUUGGCAGACAUUGCUAAUCAAUCUCAGCACAGUUUCCAACCACAGUCAUAGAACAUUUGCCACAAAGGCCCUGGACUCUUGCGGUCGCACUAGUGUGGAAUUCUCGGGUGUCAAGG
# B10: ENSMUSG00000058297.292|Spock2|89:94 (ssRNA)
# RNA: GGGAGUUCUACAGUCCGACGAUCGCUUCGAUAUCCGCAUGCUAAGAGAGAAAGAGAGAGAGAAUGAGAGAGAAUGAGAGAGAGAAUACCCGAGGGCCACCCUGAUGCCCAGGAAGAGUGAGGGCAGCCCCCACACACGUGGAAGAGGCUGGGCAGCUAGCUACUGGGGACCUUGUGCUGAGGCUUCCAGGACAAAGCCCCAGUCUGGCUCUCCCCCAGCCUCUCAGGGGCACUGGCUGGUCACAUCCACUGAGUAUUGAUCGGUUGGACUUUAGGGAAGAGCCUCCUCCUUCCCAUUCCUUUCCUCUUGCGGUCGCACUAGUGUGGAAUUCUCGGGUGUCAAGG
# B11: ENSMUSG00000058297.291|Spock2|95:100 (ssRNA)
# RNA: GGGAGUUCUACAGUCCGACGAUCGCUUCGAUAUCCGCAUGCUAAGAGAGAGAGAGAAAGAGAGAGAGAAUGAGAGAGAAUGAGAGAGAGAAUACCCGAGGGCCACCCUGAUGCCCAGGAAGAGUGAGGGCAGCCCCCACACACGUGGAAGAGGCUGGGCAGCUAGCUACUGGGGACCUUGUGCUGAGGCUUCCAGGACAAAGCCCCAGUCUGGCUCUCCCCCAGCCUCUCAGGGGCACUGGCUGGUCACAUCCACUGAGUAUUGAUCGGUUGGACUUUAGGGAAGAGCCUCCUCCUUCCCAUUCUCUUGCGGUCGCACUAGUGUGGAAUUCUCGGGUGUCAAGG
# B12: ENSMUSG00000058297.294|Spock2|77:82 (ssRNA)
# RNA: GGGAGUUCUACAGUCCGACGAUCGCUUCGAUAUCCGCAUGCUAAGAGAGAAUGAGAGAGAAUGAGAGAGAGAAUACCCGAGGGCCACCCUGAUGCCCAGGAAGAGUGAGGGCAGCCCCCACACACGUGGAAGAGGCUGGGCAGCUAGCUACUGGGGACCUUGUGCUGAGGCUUCCAGGACAAAGCCCCAGUCUGGCUCUCCCCCAGCCUCUCAGGGGCACUGGCUGGUCACAUCCACUGAGUAUUGAUCGGUUGGACUUUAGGGAAGAGCCUCCUCCUUCCCAUUCCUUUCUGCCACCCUGGACUCUUGCGGUCGCACUAGUGUGGAAUUCUCGGGUGUCAAGG
# B13: ENSMUSG00000061578.830|Ksr2|59:63;101:105;176:180 (ssRNA)
# RNA: GGGAGUUCUACAGUCCGACGAUCGCUUCGAUAUCCGCAUGCUAAUAGAAACAGCAUUCUGGCUCACAGUUUCAAAGGGCUCAGUCCAUAGCUGCCUGACUCACACAUUCUAGGCCUUUCUUGAGGCAAGUGUUCAUCAUGAUACACACAGGGUGAGGAGGAGUUUCUUCAUGGCAAACAGGAAGCAAAGAGCAAUACAGGAAAAGGUCAGGGGUGAGAACACACAUUGCCACUUCCUCCAGCUAGGACCUUUGAGCAUCACAUUGUGAAGCCAUCCAGGGACUUGGGGGUUAGGUCAGAGGUACUCUUGCGGUCGCACUAGUGUGGAAUUCUCGGGUGUCAAGG
# Target: TDP-43 (Homo sapiens, UniProt Q13148 1-414)
# Experiment: RNA Bind-n-Seq with designed 260-mer pool; 25 mM Tris-HCl, 150 mM KCl, 3 mM MgCl2, BSA (printed 500 mg/mL), 20 units/mL SUPERase IN; pH not stated; 500 nM RNA pool, 1 h, 4 C; TDP-43 5, 50, 500 nM; high values mean tight binding
# Details: protein: recombinant; tags: SBP (GST cleaved off with PreScission; pGEX-GST-SBP)
# Method in brief: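 For each oligo, R gives binding as its mapped-read-normalized abundance after pulldown divided by its abundance in input. Bead-captured SBP-tagged TDP-43 (5, 50 or 500 nM) was incubated with 500 nM of an in vitro-transcribed 260-nt 3′ UTR oligo pool for 1 h at 4 °C in 25 mM Tris-HCl, 150 mM KCl, 3 mM MgCl2, BSA and SUPERase IN on streptavidin beads. Washed, biotin-eluted RNA was reverse transcribed, PCR-amplified and sequenced.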
# TDP-43, sequence (Q13148 whole entry): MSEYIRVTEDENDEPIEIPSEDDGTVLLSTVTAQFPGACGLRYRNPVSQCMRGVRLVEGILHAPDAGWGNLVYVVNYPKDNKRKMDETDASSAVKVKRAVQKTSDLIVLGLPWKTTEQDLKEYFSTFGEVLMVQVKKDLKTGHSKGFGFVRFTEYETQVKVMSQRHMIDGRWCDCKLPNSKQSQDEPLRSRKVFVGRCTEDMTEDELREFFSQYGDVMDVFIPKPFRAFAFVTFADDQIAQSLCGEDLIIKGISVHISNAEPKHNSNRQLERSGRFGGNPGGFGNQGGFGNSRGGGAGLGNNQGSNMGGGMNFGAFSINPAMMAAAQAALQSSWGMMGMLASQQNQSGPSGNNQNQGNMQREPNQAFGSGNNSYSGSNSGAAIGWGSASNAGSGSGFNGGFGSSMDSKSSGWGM
row,Binder,binding signal
1,B1,1.33 R (bound/input frequency ratio)
2,B2,1.01 R (bound/input frequency ratio)
3,B3,0.874 R (bound/input frequency ratio)
4,B4,0.919 R (bound/input frequency ratio)
5,B5,0.201 R (bound/input frequency ratio)
6,B6,1.2 R (bound/input frequency ratio)
7,B7,0.077 R (bound/input frequency ratio)
8,B8,0.444 R (bound/input frequency ratio)
9,B9,1.12 R (bound/input frequency ratio)
10,B10,5.57 R (bound/input frequency ratio)
11,B11,8.71 R (bound/input frequency ratio)
12,B12,2.62 R (bound/input frequency ratio)
13,B13,0.325 R (bound/input frequency ratio)
